# Bioassay records (PubChem)
# FLuc modulator = qHTS profiling assay for firefly luciferase inhibitor/activator using purifed enzyme and Km concentrations of substrates (counterscreen for miR-21 project). purified FLuc, Km substrates, luminescence inhibition. 6.9% of 360,000 active. AID 588342, 2011. Potency, µM (highest dose often 57.5 µM), for the others: at the highest dose activity change, negative = inhibition, hits mostly inhibitors. Luciferin 4-monooxygenase (Photinus pyralis), P08659;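 note: plate controls were vehicle for no effect and reference inhibitor for full effect; nearly all actives have a fitted effect of over 55% in size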
# Target sequence (P08659 whole entry, looked up): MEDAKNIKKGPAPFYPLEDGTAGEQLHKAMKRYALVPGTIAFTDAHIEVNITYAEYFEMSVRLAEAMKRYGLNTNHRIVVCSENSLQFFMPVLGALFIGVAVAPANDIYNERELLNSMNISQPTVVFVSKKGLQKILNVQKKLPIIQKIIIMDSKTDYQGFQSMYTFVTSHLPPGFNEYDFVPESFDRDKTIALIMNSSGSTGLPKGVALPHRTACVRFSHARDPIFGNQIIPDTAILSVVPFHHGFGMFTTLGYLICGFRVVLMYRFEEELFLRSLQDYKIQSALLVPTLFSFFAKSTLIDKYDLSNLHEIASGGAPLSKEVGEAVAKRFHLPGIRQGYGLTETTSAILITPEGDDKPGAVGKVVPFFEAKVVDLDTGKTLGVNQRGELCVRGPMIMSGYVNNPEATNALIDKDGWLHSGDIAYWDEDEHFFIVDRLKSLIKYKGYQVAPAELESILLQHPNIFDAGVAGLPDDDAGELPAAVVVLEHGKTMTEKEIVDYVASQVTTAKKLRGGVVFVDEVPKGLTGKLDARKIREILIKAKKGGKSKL
#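 Biochemical qHTS of compounds, final roughly 60 µM downward over six points, against 10 nM purified firefly luciferase using Km concentrations of substrates (10 uM D-luciferin, 10 uM ATP) in Tris acetate pH 7.5 buffer; luminescence output.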
# ELG1 DNA repair = qHTS screen for small molecules that inhibit ELG1-dependent DNA repair in human embryonic kidney (HEK293T) cells expressing luciferase-tagged ELG1; AID 504467, 2011; HEK293T ELG1-luciferase reporter, luminescence, 16 h; DNA damage induced by 5-fluorouridine; 2.3% of 330,000 active; Potency, µM (series often up to 46.1 µM), for the others: at the highest dose activity change, negative = inhibition, actives largely listed as inhibitors; note: % is set by controls: 0 for no effect and ±100 for the full control effect; nearly all actives have a fitted effect of over 55% in size
#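 Reporter activity after DNA damage by 5-fluorouridine is monitored. Compound-treated cells incubate 16 hr at 37 °C, then ONE-Glo is added for 30 min before luminescence reading.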
# ELG1 genotox = qHTS screen for small molecules that induce genotoxicity in human embryonic kidney (HEK293T) cells expressing luciferase-tagged ELG1. HEK293T ELG1-luciferase reporter, luminescence, 16 h. Potency, µM (series often up to 46 µM), inactives show at the top dose activity change, positive = activation, hits mostly activators. 1.3% of 330,000 active. AID 504466, 2011; note: % of control where 0% means no effect; nearly all actives have a fitted effect of over 60% in size
#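 16 hr compound incubation (37 °C, 5% CO2) of HEK293T cells carrying luciferase-tagged ELG1; luciferase then measured by ONE-Glo luminescence after 30 min at RT.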
# Rab9 prom act = qHTS Assay for Rab9 Promoter Activators; Huh7 Rab9 promoter-luciferase reporter, luminescence, 24 h; Potency, µM (titrated, usually from 9.22 µM), without a hit: at the highest dose activation, negative = inhibition, hits mostly activators; 2.8% of 320,000 active; note: % of control where 0% means no effect; nearly all actives have a fitted effect of over 60% in size
#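 Promoter activation is measured as luciferase luminescence in Huh7 cells stably transfected with a Rab9 promoter–luciferase construct, following 24 h compound exposure at 37 °C and 10 min reagent incubation at ambient temperature.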
# NPC1 promoter act = qHTS Assay for NPC1 Promoter Activators. Huh7 NPC1 promoter luciferase reporter, 24 h. Potency, µM (top dose mostly 9.22 µM), without a hit: at the highest dose activation, most hits filed as activators. 2.4% of 320,000 active. AID 485313, 2010; note: % of control where 0% means no effect; nearly all actives have a fitted effect of over 60% in size
#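 In 1536-well qHTS, Huh7 cells harboring an NPC1 promoter–luciferase construct received compound for 24 h; activation was quantified by luminescence following luciferase reagent addition.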
# SMN2 splice up = qHTS Assay for Enhancers of SMN2 Splice Variant Expression | HEK293 SMN2-luciferase splicing reporter, luminescence, 30-36 h | Potency, µM (series often up to 46.1 µM), inactives show at the highest dose activity change, positive = activation, hits mostly activators | 2.8% of 210,000 active | AID 1458, 2008; note: % of control where 0% means no effect; nearly all actives have a fitted effect of over 55% in size
#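 HEK293 cells carry an SMN2 […]–luciferase reporter in which exon 7 inclusion puts luciferase in frame. Cells were plated 10-12 h before compound addition, then incubated 30-36 h at 37C. ONE-Glo luminescence was read; sodium butyrate at 4.5 mM final served as control.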
# An asterisk follows results filed as active; ? = inconclusive; . = not tested or not shown. This is a sample that favours compounds with a hit; in the whole collection about 9.2% have one here. Calls come from the whole dose curve; as a rule, active = well fitted curve in the direction sought with a large enough effect; inconclusive = small, poorly fitted or top-dose-only effect, or another doubt; inactive = no such curve, though single readings can be large; an effect the other way counts as inactive or inconclusive. Potency is the fitted concentration of half-maximal effect.
SMILES,FLuc modulator,ELG1 DNA repair,ELG1 genotox,Rab9 prom act,NPC1 promoter act,SMN2 splice up
O=C(Nc1cccc(Cl)c1)OCCOc1ccccc1,21µM*,?,15%,?,?,.
Cn1c(=O)cc(OCC(=O)NC2CCCCC2)c2ccccc21,3%,?,5%,-2%,-5%,11%
COc1ccccc1N(C)S(=O)(=O)c1ccc(C(=O)Nc2cccc(Br)c2)cc1,.,18µM*,-18%,.,.,.
Cc1onc(-c2ccccc2Cl)c1C(=O)Nc1nc2ccc(S(C)(=O)=O)cc2s1,12µM*,?,-2%,0%,-1%,1%
Cc1ccc(-c2nc3ccsc3c(=O)[nH]2)cc1,12µM*,?,?,?,21%,18µM*
COc1ccc(N2CCN(C(=O)Nc3cn(CC(C)C)c(=O)c4ccccc34)CC2)cc1,-2%,.,.,.,.,.
CCOc1ccc(NC(=O)c2ccco2)c([N+](=O)[O-])c1,2.4µM*,?,?,1.6µM*,2µM*,14µM*
Cc1cc(/C=C2\SC(=S)NC2=O)c(C)n1C,27µM*,16%,11%,-7%,3%,11%
O=C(Cn1nnc(-c2cccs2)n1)N1CCOCC1,0%,22%,13%,4%,-3%,-1%
O=C(Nc1ncc(Cl)cn1)c1cccs1,?,?,?,43%,27%,23%
CC(=O)Nc1cccc(NC(=O)C(=O)c2cn(CC(=O)N3CCCCC3)c3ccccc23)c1,8.5µM*,3%,8%,?,22%,17%
CC(=O)N1N=C(c2ccc(C)cc2)OC1c1ccc(C)cc1 (stereo not given),17µM*,?,18µM*,?,?,26%
CC(C)(C)n1cnc2cc(NCc3ccccc3O)ccc21,12µM*,?,17%,8%,28%,.
O=C(NCCN1C(=O)S/C(=C\c2ccccc2)C1=O)c1cc(S(=O)(=O)N2CCOCC2)c(Cl)cc1Cl,1%,15µM*,-3%,-3%,0%,-34%
CN(C)C(=O)C(OC(=O)c1ccc2ccccc2n1)c1ccccc1 (stereo not given),-3%,-10%,0%,-5%,1%,.
Cc1ccc2cc(/C=N/Nc3nc4ccccc4[nH]3)c(Cl)nc2c1,0.085µM*,?,?,0.63µM*,2.8µM*,5µM*
Cc1ccc(C)c(Cn2c3ccccc3c3cnn(CC(=O)NC4CCC(C)CC4)c(=O)c32)c1 (stereo not given),-3%,.,.,.,.,-9%
O=C(NC(=S)Nc1ccccc1N1CCCCC1)c1ccc(-c2cccc([N+](=O)[O-])c2)o1,8%,?,1%,-6%,-7%,-12%
O=C(NCCc1ccccc1)C(=O)NCC(c1cccnc1)N1CCN(c2ccc(F)cc2)CC1 (stereo not given),-9%,.,.,.,.,.
O=C(COc1cc(Cl)ccc1Cl)Nc1ccc2c(c1)CCC2,3%,23%,8%,17%,16%,13%
CC1CCC(NC(=O)c2ccc3c(c2)N(Cc2ccccc2F)C(=O)c2ccccc2S3)CC1 (stereo not given),1%,.,.,.,.,.
c1ccc2c(c1)NC1(CCCC1)n1c-2nc2ccccc21,19µM*,?,2%,2%,29%,11%
Cc1ccc2nc(C)/c(=N\O)c(C)nc2c1,?,?,?,-6%,2%,4%
Nn1c(-c2ccc(F)cc2)nc2ccccc2c1=O,-3%,-17%,-1%,5%,-2%,.
Cc1ccc(NC(=O)C2CCN(C(=O)c3cnn(-c4ccccc4)c3-n3cccc3)CC2)cc1,-2%,.,.,.,.,-59%
O=C1N/C(=C\c2nc3ccccc3s2)c2ccccc21,0.19µM*,?,0.58µM*,0.28µM*,1µM*,.
